High-throughput results as filed in PubChem.
Compounds with a hit are over-represented: about 1.9% of the library has one in this group of screens.
ROCK2 inh: blocks human Rho kinase 2 activity; O75116; 60,000 compounds, 0.35% hits; purified ROCK2, Kinase-Glo ATP depletion luminescence; inhibition, % at 6 µM;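 active means inhibition above the screen-wide mean inhibition plus 3 SD, cut at about 18% in these data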;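 further: plate controls were DMSO wells for no effect and Y-27632 control wells after no-enzyme background subtraction for full effect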
Jurkat viability: cytotoxic compounds reducing Jurkat cell viability; Jurkat E6.1 viability, ATP luminescence, 48 h; inhibition, % at 4 µM; 56,000 compounds, 1.2% hits; AID 463;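 active means inhibition above the mean inhibition of all tested compounds plus 3 SD, cut at about 28% in these data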
Hsp90 inh: displaces geldanamycin probe from tumor Hsp90. P07900. inhibition, % at 30 µM. 64,000 compounds, 0.35% hits. NCI-N417 lysate Hsp90, Cy3B-geldanamycin FP displacement;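 active means inhibition above 50%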;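 further: 0% = tracer plus lysate wells and 100% = tracer alone without lysate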
JNK3 inh: JNK3 (human) kinase inhibition; 60,000 compounds, 0.61% hits; inhibition, % at 8 µM; P53779; purified JNK3 kinase activity, HTS; AID 746; in the data active means inhibition above about 17%;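 further: 0% = DMSO and 100% = reference inhibitor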
PKA kinase inh: blocks human protein kinase A activity; P17612; inhibition, % at 6 µM; AID 524; PKA Kemptide phosphorylation, Kinase-Glo ATP luminescence; 65,000 compounds, 0.1% hits;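 active means inhibition above the screen-wide mean inhibition plus 3 SD, cut at about 21% in these data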
* hit, by the source's call; i = inactive; nt = no result shown.

SMILES	ROCK2 inh	Jurkat viability	Hsp90 inh	JNK3 inh	PKA kinase inh
O=c1c(O)c(-c2ccc(O)c(O)c2)oc2cc(O)cc(O)c12	nt	nt	103*	nt	nt
Cc1onc(-c2ccccc2Cl)c1C(=O)N1CCN(c2cccc(Cl)c2)CC1	5	61*	-5	-1	5
COc1ccc(OCC(O)COc2ccc(C(=O)O)cc2)cc1 (stereo not given)	2	3	4	5	3
Cn1nc(CC(=O)Nc2ccc3c(c2)OCCO3)c2ccccc2c1=O	7	95*	0	4	14
CCOc1ccccc1C1CC(=O)NC2=C1C(=O)CCC2 (stereo not given)	-4	64*	1	-2	-2
CC(C)Cn1c(N)c(C(=O)COC(=O)c2ccc3c(c2)OCCO3)c(=O)n(C)c1=O	2	3	-10	9	5
CSc1nnc(-c2ccc(S(=O)(=O)N3CCCC3)cc2)n1C	-1	7	-2	-7	-3
Cc1ccc(-c2nnc3n2N=C(c2ccccc2)CS3)cc1	-3	10	1	1	-8
COc1cc(-c2nnc3n2N=C(c2ccccc2)CS3)cc(OC)c1OC	7	52*	-2	4	0
CN(CC(=O)Nc1ccncc1)S(=O)(=O)c1ccc(Cl)cc1	12	11	-3	1	4
CC(C)(C)c1ccc(S(=O)(=O)/C=C/C#N)cc1	nt	nt	-1	nt	nt
Nc1ccc2[nH]ncc2c1	32*	nt	0	-5	0
CC(C)(C)c1ccc(-c2conc2N)cc1	-2	13	0	1	6
COc1ccc2nc(NC(=O)Cc3ccc(OC)c(S(=O)(=O)N4CCOCC4)c3)sc2c1	8	-1	-3	29*	14
CCn1c(-c2c[nH]c3ccccc23)n[nH]c1=S	6	0	-2	-7	3
CN[C@H](CC(C)C)C(=O)N[C@H]1C(=O)N[C@@H](CC(N)=O)C(=O)N[C@H]2C(=O)N[C@H]3C(=O)N[C@H](C(=O)N[C@H](C(=O)O)c4cc(O)cc(O)c4-c4cc3ccc4O)[C@H](O)c3ccc(c(Cl)c3)Oc3cc2cc(c3O[C@@H]2O[C@H](CO)[C@@H](O)[C@H](O)[C@H]2O[C@H]2C[C@](C)(N)[C@H](O)[C@H](C)O2)Oc2ccc(cc2Cl)[C@H]1O	nt	nt	i	nt	nt
COc1ccc(-c2cc(C(F)(F)F)nc(SCC(=O)Nc3cc(C)on3)n2)cc1	8	-3	0	4	3
CCOC(=O)c1[nH]c(C)c(C(=O)c2cc(F)ccc2F)c1C	1	88*	-2	5	-1
CCN(CC)c1ccc(NC(=O)c2cc(OC)cc(OC)c2)c(C)c1	5	94*	-5	-11	6
Cc1ccc(N2CCN(C(=O)c3ccccc3)CC2)c(C)c1	-7	12	-3	-4	-6
CCN(CC)CCC(=O)Nc1cc(OC)cc2cccnc12	nt	nt	6	nt	nt
O=c1c2[nH]c3ccc(F)cc3c2ncn1CCCn1ccnc1	0	33*	-2	0	8
COc1cc(C(=O)OCC(=O)c2cc(C)n(C)c2C)cc(OC)c1OC	4	42*	-3	0	10
CCOC(=O)c1oc2ccccc2c1CSc1nnnn1-c1ccc(C)cc1	4	1	-1	-4	2
Oc1c(CN2CCOCC2)cc(COCc2ccccc2)c2cccnc12	2	54*	-4	-5	3
SMILES	ROCK2 inh	Jurkat viability	Hsp90 inh	JNK3 inh	PKA kinase inh
COc1ccc(CCNc2ncnc3c2oc2ccccc23)cc1OC	5	84*	-4	2	1
O=S(=O)(c1cccc2c(I)cccc12)N1CCCNCC1	nt	nt	2	nt	nt
c1nc(N2CCOCC2)c2[nH]cnc2n1	26*	3	12	-6	15
O=[N+]([O-])c1ccc(-c2nc(-c3ccc(F)cc3)c(-c3ccncc3)[nH]2)cc1	nt	nt	3	nt	nt
CCCCC(=O)Nc1ncc(Br)s1	5	-1	-2	28*	6
Nc1cc(C(=O)N2CCCC2)cc(C(=O)N2CCCC2)c1	7	-9	-9	-4	10
Cc1ccc(OCC(O)C(C)NC(C)C)c2c1CCC2 (stereo not given)	nt	nt	-1	nt	nt
COc1cc(C(=O)N2CCN(c3ccc(C)cc3C)CC2)cc(OC)c1OC	-3	91*	1	-7	-1
CC#C[C@]1(O)CC[C@H]2[C@@H]3CCC4=CC(=O)CCC4=C3[C@@H](c3ccc(N(C)C)cc3)C[C@@]21C	nt	nt	0	nt	nt
CCOc1cc(C#N)c(NC(=O)c2cccnc2)cc1OCC	-1	72*	-7	1	-2
COc1ccc(OC)c(C2=Nn3c(nnc3-c3cc(OC)c(OC)c(OC)c3)SC2)c1	7	4	-3	-1	6
O=C1C2C3C=CC(C3)C2C(=O)N1CNc1ccc(O)cc1 (stereo not given)	10	24	61*	4	7
Cc1nn(C(C)C(=O)O)c(=O)c2c1sc1ccccc12 (stereo not given)	0	4	-5	21*	2
Cc1ccc(C(=O)CSc2n[nH]c(-c3ccco3)n2)cc1C	6	-7	-4	-1	13
COc1cc(C(c2nnnn2C(C)(C)C)N2CCN(c3nc4ccccc4s3)CC2)ccc1O (stereo not given)	8	-2	-2	4	-2
CCOc1ccc(C2CC(=O)NC3=C2C(=O)CCC3)cc1 (stereo not given)	1	2	1	45*	12
